An excerpt weighted towards active compounds, which were near 16% of everything screened.
uPA generation = qHTS for Inhibitors of Cell Surface uPA Generation; Potency, µM (series often up to 38.3 µM), inactives show top-dose activity change, negative = inhibition, most hits filed as inhibitors; 0.31% of 330,000 active; cell surface uPA generation assay, qHTS; AID 540303, 2011; active means well fitted inhibition curve with a large enough effect; inconclusive means small, poorly fitted or top-dose-only effect; inactive means no such curve, though single readings can be large or run the other way; tested in mouse RAW 264.7 cells; further: potency means the concentration at half of the fitted maximal effect; on the % scale 0 is the no-effect control and ±100 the full control effect; nearly all actives have a fitted effect of over 55% in size
TDP1 block = qHTS Assay for Inhibitors of Tyrosyl-DNA Phosphodiesterase (TDP1); Potency, µM (highest dose often 130 µM), without a hit: at the top dose activity change, negative = inhibition, hits mostly inhibitors; Tyrosyl-DNA phosphodiesterase 1 (Homo sapiens), Q9NUW8; 0.28% of 350,000 active; recombinant TDP1, AlphaScreen DNA substrate cleavage; AID 485290, 2010; further: potency means the concentration at half of the fitted maximal effect; on the % scale 0 is the no-effect control and ±100 the full control effect; nearly all actives have a fitted effect of over 40% in size
Target sequence (Q9NUW8 whole entry, looked up): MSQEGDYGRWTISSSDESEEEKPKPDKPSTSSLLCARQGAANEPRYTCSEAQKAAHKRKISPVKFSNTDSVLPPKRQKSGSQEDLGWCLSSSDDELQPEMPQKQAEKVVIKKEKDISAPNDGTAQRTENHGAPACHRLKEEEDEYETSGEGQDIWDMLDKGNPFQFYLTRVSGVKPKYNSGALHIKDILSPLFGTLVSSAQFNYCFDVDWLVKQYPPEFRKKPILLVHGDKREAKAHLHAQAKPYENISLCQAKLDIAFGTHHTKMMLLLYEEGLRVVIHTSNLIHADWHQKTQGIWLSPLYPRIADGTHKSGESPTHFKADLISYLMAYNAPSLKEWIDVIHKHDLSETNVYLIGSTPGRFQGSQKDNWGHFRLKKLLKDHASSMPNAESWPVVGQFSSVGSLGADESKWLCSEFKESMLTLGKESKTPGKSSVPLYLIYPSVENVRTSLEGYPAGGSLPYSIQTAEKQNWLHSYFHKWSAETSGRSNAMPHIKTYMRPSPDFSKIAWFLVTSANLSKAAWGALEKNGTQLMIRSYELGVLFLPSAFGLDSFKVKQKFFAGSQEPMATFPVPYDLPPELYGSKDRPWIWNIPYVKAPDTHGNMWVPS
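E. coli-derived human Tdp1, 1 nM final. Cpd preinc 15 min RT; substrate 15 nM final, 5 min RT; AS bead mix 10 ug/ml final, 10 min RT. Signal loss = tyrosine-FITC cleavage. No-enzyme wells = max signal.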
miR-21 act = qHTS Assay for Modulators of miRNAs and/orActivators of miR-21. HeLa miR-21 FLuc reporter, luciferase, 48 h. Potency, µM (series often up to 38.3 µM), for inactives: at the top dose activity change, positive = activation, hits mostly activators. 340,000 tested, under 10 active. AID 2288, 2010;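 further: % of control where 0% means no effect; miR-21 action dims this reporter so a rising signal means less miR-21 action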
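HeLa miR-21-FLuc reporter line, endogenous miR-21; 2000 cells/well in DMEM/10% FBS; compound titration up to ~40uM final, 48 h, 37 degree Celsius; luciferase detection reagent, 15 min lysis, CCD luminescence.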
DT40 TDP1 no CPT = qHTS for Inhibitors of human tyrosyl-DNA phosphodiesterase 1 (TDP1): qHTS in cells in absence of CPT | DT40 Tdp1-/- hTDP1 cells, no CPT, ATP luminescence, 48 h | Potency, µM (titrated, usually from 46.2 µM), for the others: at the top dose activity change, negative = growth inhibition, most hits filed as inhibitors | 15% of 420,000 active | AID 686978, 2013; further: potency means the concentration at half of the fitted maximal effect; on the % scale 0 is the no-effect control and ±100 the full control effect; nearly all actives have a fitted effect of over 55% in size
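Growth kinetics read by CellTiter-Glo luminescence after ≥48 hr at 37 °C. Cells: DT40 Tdp1-/- stably carrying human TDP1, 400 per well, compound exposure in the absence of CPT (DMSO vehicle).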
DT40 TDP1 CPT = qHTS for Inhibitors of human tyrosyl-DNA phosphodiesterase 1 (TDP1): qHTS in cells in presence of CPT; 12% of 420,000 active; chicken DT40 Tdp1-/-;hTDP1 cells + 20 nM CPT, ATP luminescence, 48 h; Potency, µM (titrated, usually from 46.2 µM), inactives show at the highest dose activity change, negative = growth inhibition, hits mostly inhibitors; further: potency means the concentration at half of the fitted maximal effect; on the % scale 0 is the no-effect control and ±100 the full control effect; nearly all actives have a fitted effect of over 55% in size
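Chicken DT40 Tdp1-/- cells complemented with human TDP1, 400 cells/well, exposed to compounds plus 20 nM camptothecin for at least 48 h at 37 C; viability read as ATP content by CellTiter-Glo luminescence.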
An asterisk follows results filed as active; [ ] = remark or other dose. Unless noted, the call rests on the fitted dose curve; in most records, active means well fitted curve in the direction sought with a large enough effect; inconclusive means small, poorly fitted or top-dose-only effect, or another doubt; inactive means no such curve, though single readings can be large; an effect the other way counts as inactive or inconclusive.

Results for COc1ccc(CCn2c(C)cc(C(=O)CSc3nc(N)cc(=O)[nH]3)c2C)cc1 ?
uPA generation: -13%; TDP1 block: 6%; miR-21 act: inconclusive; DT40 TDP1 no CPT: 12µM*; DT40 TDP1 CPT: 12µM*

How did Cc1ccc2nc(-c3ccc(N4CCOCC4)cc3)c(Nc3ccccc3C)n2c1 do in these assays?
TDP1 block: 10%; miR-21 act: 10%; DT40 TDP1 no CPT: 18µM*; DT40 TDP1 CPT: 16µM*

Results for Cn1nnnc1SCCCNCc1cc(Br)ccc1OCc1ccccc1 ?
TDP1 block: 1%; miR-21 act: 18%; DT40 TDP1 no CPT: 10µM*; DT40 TDP1 CPT: 23µM*

How did COc1cc2c(cc1OC)C(CC(=O)O)N(C(=O)Nc1cc(OC)c(OC)c(OC)c1)CC2 (stereo not drawn) do in these assays?
TDP1 block: -4%; miR-21 act: 1%; DT40 TDP1 no CPT: inconclusive; DT40 TDP1 CPT: 3.7µM*

What do the screens show for `CC1=NN(c2ccccc2)C(=O)C1=Cc1ccccc1`?
DT40 TDP1 no CPT: -6%; DT40 TDP1 CPT: -17%

What do the screens show for `CC(=O)OC1CC(OC(C)=O)[C@]2(C)C(CC(O)[C@]3(C)C2CC[C@@]2(C)C(c4ccoc4)OC(=O)C4O[C@]432)C1(C)C` (stereo partly drawn)?
TDP1 block: 12%[56.1 µM]; DT40 TDP1 no CPT: -30%; DT40 TDP1 CPT: -21%

Results for Cc1ccc(N=Nc2c(C)[nH]n(C(N)=S)c2=O)cc1 ?
uPA generation: -5%; TDP1 block: 5%; miR-21 act: -28%; DT40 TDP1 no CPT: inconclusive; DT40 TDP1 CPT: -16%

What do the screens show for `C/C=C(/C)C(=O)O[C@@H]1Cc2c(ccc3ccc(=O)oc23)OC1(C)C`?
uPA generation: -16%; TDP1 block: -2%; DT40 TDP1 no CPT: inconclusive; DT40 TDP1 CPT: inconclusive

Results for N=c1c(C(=O)NC2CCCC2)cc2c(=O)n3ccccc3nc2n1Cc1ccccc1 ?
uPA generation: 6%; TDP1 block: 0%; miR-21 act: -3%; DT40 TDP1 no CPT: inconclusive; DT40 TDP1 CPT: inconclusive

How did CC(C)CC(NC(=O)C1CCCCC1)C(=O)Nc1cccc(C(F)(F)F)c1 (stereo not drawn) do in these assays?
TDP1 block: 3%; miR-21 act: -3%; DT40 TDP1 no CPT: -25%; DT40 TDP1 CPT: -27%

Results for Cc1ccc([N+](=O)[O-])cc1NC(=O)C(Sc1ccccc1)c1ccccc1 (stereo not drawn) ?
uPA generation: -1%; TDP1 block: 3%; miR-21 act: -1%; DT40 TDP1 no CPT: 16µM*; DT40 TDP1 CPT: inconclusive

Results for COc1cccc(CN(C)C(=O)c2cccc(NC(=O)CC3SC(N4CCCCC4)=NC3=O)c2)c1OC (stereo not drawn) ?
uPA generation: -5%; TDP1 block: 2%; DT40 TDP1 no CPT: 18µM*; DT40 TDP1 CPT: inconclusive

Results for CCOc1cc(/C=C2/SC(=Nc3ccccc3)N(Cc3cccnc3)C2=O)ccc1OCC#N ?
uPA generation: -2%; TDP1 block: 8%; miR-21 act: -17%; DT40 TDP1 no CPT: 23µM*; DT40 TDP1 CPT: 16µM*

How did CS(=O)(=O)c1ncc(Cl)c(C(=O)Nc2ccc(OC(F)F)cc2)n1 do in these assays?
uPA generation: -14%; miR-21 act: inconclusive; DT40 TDP1 no CPT: 1.2µM*; DT40 TDP1 CPT: 0.82µM*

How did Cc1cc(O)c(C(C[N+](=O)[O-])c2ccc(Cl)cc2)c(=O)o1 (stereo not drawn) do in these assays?
uPA generation: -5%; TDP1 block: 5%; miR-21 act: -1%; DT40 TDP1 no CPT: -39%; DT40 TDP1 CPT: inconclusive

How did O=C(Nc1cc(S(=O)(=O)N2CCOCC2)ccc1N1CCCCC1)c1ccc(Cl)cc1 do in these assays?
uPA generation: 10%; TDP1 block: 2%; DT40 TDP1 no CPT: 13µM*; DT40 TDP1 CPT: 18µM*

Results for O=C(O)C1CC=CCC1C(=O)N1CCN(c2nc(-c3ccccc3Cl)c3cc(Br)ccc3n2)CC1 (stereo not drawn) ?
uPA generation: -1%; TDP1 block: -3%; miR-21 act: -7%; DT40 TDP1 no CPT: inconclusive; DT40 TDP1 CPT: -29%

What do the screens show for `COC(=O)C1=C(C)NC(=O)NC1c1ccccc1Cl` (stereo not drawn)?
uPA generation: 7%; TDP1 block: 2%; miR-21 act: 0%; DT40 TDP1 no CPT: 8%; DT40 TDP1 CPT: 7%

What do the screens show for `CCOc1ccccc1NC(=O)C1CCN(S(=O)(=O)c2ccc(Br)cc2)CC1`?
TDP1 block: 5%; miR-21 act: -2%; DT40 TDP1 no CPT: inconclusive; DT40 TDP1 CPT: inconclusive

Results for O=C(Nc1ccc(N2CCCC2)cc1)C(Cl)c1ccccc1 (stereo not drawn) ?
uPA generation: -6%; TDP1 block: 4%; miR-21 act: -34%; DT40 TDP1 no CPT: 13µM*; DT40 TDP1 CPT: 8.2µM*

Results for CCCCCOc1ccc(NC(=O)C(=O)NCCCn2ccnc2)cc1 ?
uPA generation: -8%; TDP1 block: -1%; miR-21 act: 2%; DT40 TDP1 no CPT: 18µM*; DT40 TDP1 CPT: inconclusive

How did COC(=O)C[C@H]1c2ccccc2S(=O)(=O)N1c1ccc(N(C)C)cc1 do in these assays?
DT40 TDP1 no CPT: 10µM*; DT40 TDP1 CPT: inconclusive

What do the screens show for `CCCCNc1c(-c2ccc(OC)c(SC3CCCCC3)c2)nc2ccc(C)cn12`?
uPA generation: inconclusive; TDP1 block: 5%; DT40 TDP1 no CPT: 8.2µM*; DT40 TDP1 CPT: 5.8µM*

How did Cc1ccc2nc(SCc3nc4c(cnn4-c4ccccc4)c(=O)[nH]3)[nH]c2c1 do in these assays?
uPA generation: 1%; TDP1 block: 3%; miR-21 act: 8%; DT40 TDP1 no CPT: 16µM*; DT40 TDP1 CPT: 21µM*

What do the screens show for `COCCCNc1nc(NCc2ccccc2OC)c2cnn(C)c2n1`?
TDP1 block: -1%; miR-21 act: 14%; DT40 TDP1 no CPT: 23µM*; DT40 TDP1 CPT: inconclusive

How did Cc1ccc(/C=N/N2CCN(C3c4ccccc4-c4ccccc43)CC2)o1 do in these assays?
uPA generation: -11%; miR-21 act: 5%; DT40 TDP1 no CPT: 18µM*; DT40 TDP1 CPT: inconclusive

How did Cc1ccc(S(=O)(=O)N2CCOCC2)cc1C(=O)N1CCC(Cc2ccccc2)CC1 do in these assays?
uPA generation: -1%; TDP1 block: 10%; miR-21 act: 13%; DT40 TDP1 no CPT: 15µM*; DT40 TDP1 CPT: inconclusive

Results for Cc1nc2c(C#N)c(C)[nH]n2c(=O)c1Cc1ccccc1 ?
uPA generation: 5%; TDP1 block: 0%; miR-21 act: 2%; DT40 TDP1 no CPT: -9%; DT40 TDP1 CPT: -18%

Results for Cc1ccc2nc(NC(=O)CN(C)S(=O)(=O)c3cccc4nsnc34)sc2c1 ?
uPA generation: -8%; TDP1 block: -3%; miR-21 act: 7%; DT40 TDP1 no CPT: 2.9µM*; DT40 TDP1 CPT: 3.3µM*

Assay outcomes (PubChem BioAssay)
